# Results reported in the supplement of paper PMC9117331.
# Columns and labels:
# Conditions in all cases: 0.5 µM; time after treatment 48 h; PC9 signalome
# PC9 [1] = experiment: AKT reporter activity score (signed KS statistic vs DMSO) (signed KS statistic (-1 to 1)); higher = stronger activation of the pathway reporter relative to DMSO
# PC9 [2] = experiment: RAR reporter activity score (signed KS statistic vs DMSO) (signed KS statistic (-1 to 1)); higher = stronger activation of the pathway reporter relative to DMSO
# PC9 [3] = experiment: PKC reporter activity score (signed KS statistic vs DMSO) (signed KS statistic (-1 to 1)); higher = stronger activation of the pathway reporter relative to DMSO
# PC9 [4] = experiment: PKA reporter activity score (signed KS statistic vs DMSO) (signed KS statistic (-1 to 1)); higher = stronger activation of the pathway reporter relative to DMSO
# PC9 [5] = experiment: p38 reporter activity score (signed KS statistic vs DMSO) (signed KS statistic (-1 to 1)); higher = stronger activation of the pathway reporter relative to DMSO
# PC9 [6] = experiment: HIF reporter activity score (signed KS statistic vs DMSO) (signed KS statistic (-1 to 1)); higher = stronger activation of the pathway reporter relative to DMSO
# PC9 [7] = experiment: ERK reporter activity score (signed KS statistic vs DMSO) (signed KS statistic (-1 to 1)); higher = stronger activation of the pathway reporter relative to DMSO
# PC9 [8] = experiment: JNK reporter activity score (signed KS statistic vs DMSO) (signed KS statistic (-1 to 1)); higher = stronger activation of the pathway reporter relative to DMSO
# PC9 [9] = experiment: WNT reporter activity score (signed KS statistic vs DMSO) (signed KS statistic (-1 to 1)); higher = stronger activation of the pathway reporter relative to DMSO
# PC9 [10] = experiment: NFkB reporter activity score (signed KS statistic vs DMSO) (signed KS statistic (-1 to 1)); higher = stronger activation of the pathway reporter relative to DMSO
# PC9 [11] = experiment: YAP/TAZ reporter activity score (signed KS statistic vs DMSO) (signed KS statistic (-1 to 1)); higher = stronger activation of the pathway reporter relative to DMSO
compound,measurement,setting,value
CC[C@@H]1/C=C/C=C/C[C@H](C)[C@H](O)[C@](C)(O)C(=O)[C@H](C)[C@@H](O)[C@H](C)C(=O)[C@H](C)[C@@H](O)[C@H](C)/C=C/C(=O)O[C@H]2[C@@H](C)[C@@H](CC1)O[C@@]1(CC[C@@H](C)[C@@H](C[C@H](C)O)O1)[C@@H]2C [Oligomycin A],AKT reporter activity score,PC9 [1],-0.252
same,RAR reporter activity score,PC9 [2],0.0549
same,PKC reporter activity score,PC9 [3],0.0686
same,PKA reporter activity score,PC9 [4],-0.0505
same,p38 reporter activity score,PC9 [5],-0.305
same,HIF reporter activity score,PC9 [6],0.335
same,ERK reporter activity score,PC9 [7],0.114
same,JNK reporter activity score,PC9 [8],0.0667
same,WNT reporter activity score,PC9 [9],0.138
same,NFkB reporter activity score,PC9 [10],0.0911
same,YAP/TAZ reporter activity score,PC9 [11],0.161
